In PubChem BioAssay AID2283145 (EPA ToxCast) one finds AC50 and outcome data, which are given here for four compounds.

Inconclusive results are not listed. Calls of active or inactive are those of the source. The calls were made as follows: active = hit-call score of the fitted dose curve at least 0.9, where 1 is the maximum; inconclusive = response in the unintended direction; inactive = score below 0.9.

The target of this assay is human Cyclin-Dependent Kinase 6 (CDK6), CDK6 (gene 1021) (UniProt Q00534). Nature of the assay: NVS_ENZ_hCDK6: NovaScreen (NVS) Enzymatic Assay for human Cyclin-Dependent Kinase 6 (CDK6). As to the method: NVS_ENZ_hCDK6 is a biochemical, single-readout assay that uses extracted gene-proteins in a cell-free assay. Measurements were taken 1 hour after chemical dosing in a 384-well plate.NVS_ENZ_hCDK6 is one of one assay component(s) measured or calculated from the NVS_ENZ_hCDK6 assay. It is designed to make measurements of enzyme activity, a form of enzyme reporter, as detected with fluorescence intensity signals by Fluorescence and electrophoretic mobility shift technology.Data from the assay component NVS_ENZ_hCDK6 was analyzed into 1 assay endpoint. This assay endpoint, NVS_ENZ_hCDK6, was analyzed in the positive analysis fitting direction relative to DMSO as the negative control and baseline of activity. Using a type of enzyme reporter, loss-of-signal activity can be used to understand changes in the enzymatic activity as they relate to the gene CDK6. Furthermore, this assay endpoint can be referred to as a primary readout, because this assay has produced multiple assay endpoints where this one serves a enzymatic activity function. To generalize the intended target to other relatable targets, this assay endpoint is annotated to the kinase intended target family, where the subfamily is serine/threonine kinase.
human Cyclin-Dependent Kinase 6 (CDK6), CDK6 (gene 1021), sequence (Q00534 whole entry, looked up): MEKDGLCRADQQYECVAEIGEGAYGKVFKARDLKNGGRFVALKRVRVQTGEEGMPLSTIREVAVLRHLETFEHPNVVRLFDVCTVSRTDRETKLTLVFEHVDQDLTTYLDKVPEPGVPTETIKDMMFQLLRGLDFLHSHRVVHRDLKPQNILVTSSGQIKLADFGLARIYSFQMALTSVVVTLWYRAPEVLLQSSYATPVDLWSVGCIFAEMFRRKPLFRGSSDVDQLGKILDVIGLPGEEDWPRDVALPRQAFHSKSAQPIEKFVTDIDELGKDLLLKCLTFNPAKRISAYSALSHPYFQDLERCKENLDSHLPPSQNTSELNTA
Binding assays used specific radioligands (tritiated, iodinated) with non-radioactive competitive displacement ligands in agonist or antagonist protocols (as indicated) and various reference compounds and inhibitors to titrate specific binding to receptors and transporters. Most enzyme assays (CYPs, kinases, phosphatases, proteases, HDACs) used recombinant protein and specific substrates (fluorescence mostly, some colorimetric and radioactive) and inhibitors, followed by a biochemical separation of substrate and product. All assays for the biochemical HTS were initially run in duplicate at a single concentration (10 uM for CYP450 assays and 25 uM for all others). […] Each assay was run with positive and negative controls, and concurrent controls on every plate. The follow-up (secondary) screen tested active chemical-pairs in concentration series, as well as a few additional assays not tested in the primary screen, some selected negative inactives, and several cases re-run in the concentration series for confirmatory purposes.
As for `S=C(S)NCCNC(=S)S.[Mn+2].[S-]C([S-])=NCCN=C([S-])[S-].[Zn+2]`, the half-maximal activity concentration (AC50) was 9.65 µM (active).
With `Nc1c(Cl)c(Cl)nc(C(=O)O)c1Cl`, the call was inactive.
As for `CN(C)[C@@H]1C(=O)C(C(N)=O)=C(O)[C@@]2(O)C(=O)C3=C(O)c4c(O)cccc4[C@@](C)(O)[C@H]3[C@H](O)[C@@H]12`, the AC50 was 23.1 µM (active).
Same read-out and setting: for `S=C([S-])NCCNC(=S)[S-].[Mn+2]` the value was 10.5 µM (active).

The term AC50 denotes the concentration giving half of the maximal activity seen.
